# Reference: the supplement of paper PMC10338343
# ± gives the standard deviation.
# Test system: MILI (PIWIL2) piRISC loaded with piRNA #1 (26 nt)
# Experiment: pre-steady-state target cleavage rate (min^-1); guide: piRNA #1 5'p-UGAGGUAGUAGGUUGUAUAGUAUCCA; MIWI and MILI are mouse PIWI proteins and EfPiwi is from a freshwater sponge; tags in brackets are library labels; higher = faster piRNA-guided slicing of the target
# Details: auxiliary factor: 500 nM mouse GTSF1
# Procedure, shortened: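 Cleave-'n-Seq: a transcribed, DNA-blocked target RNA library (0.1 nM) was mixed with 1 nM active affinity-purified piRISC carrying one synthetic guide, with or without 500 nM GTSF1 partner protein, in HEPES–potassium acetate buffer at 33 °C for 0–8 or 0–960 min. Uncleaved targets were sequenced and normalised to depth and to weakly complementary targets. Three trials were pooled, and k3 was capped at 0.0001 min^-1. The pre-steady-state cleavage rate came from a burst-and-steady-state fit.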
row,Sequence,pre-steady-state target cleavage rate
1,GGAGACGAUACUAUACAACCUACAACGUCA,0.00524 ± 0.0044
2,GGAGACCUAUGUAUAGUACCUACUACCUCA,0.013 ± 0.0027
3,GGAGACCUAUGAUAACAAACUACUACCUCA,0.0114 ± 0.0029
4,GGAGACCUAUGAUAUGUACCAACAACCUCA,< 0.0001
5,GGAGACCUAACUAUUCAACGUACUACCUCA,0.0113 ± 0.0053
6,GGAGACCUAUGUAUACAACCUACUUCCACA,0.0135 ± 0.0034
7,GGAGACCUAUGUAUACAAGCUACUACGUCA,0.0451 ± 0.009
8,GGAGACCUAUGAUUACAAGGUACUACCUCA,0.0041 ± 0.0031
9,GGAGACCUAUGUUUUCAACCUACUACCUCA,0.00894 ± 0.0025
10,GGAGACCAUAGUAUACAACCUAGUACCUCA,0.0677 ± 0.011
11,GGAGACCUAUGAUAUGUUGGUACUACGAGA,< 0.0001
12,GGAGACGAUACAAUUCAACCUACUACCUCA,0.147 ± 0.01
13,GGAGACCUAACUAUACUACCUACAACCUCA,0.0957 ± 0.018
14,GGAGACCUUACUAUACAUCCUUCUACCUCA,0.0405 ± 0.0086
15,GGAGACCUAUGAAUACAACCUACUACCAUCA,0.00646 ± 0.0026
16,GGAGACGAUACAAUAGAACCUACUACCUCA,0.178 ± 0.014
17,GGAGACCUAUGAUAACAAGCUAGUACCUCA,0.00508 ± 0.0032
18,GGAGACCUAUCUUUACAACCUAGUACCUCA,0.00897 ± 0.003
19,GGAGACCUAUCAAUACAACCUACUACCUGA,0.0265 ± 0.0091
20,GGAGACCUAUCUAUACAAGCAACUACCUCA,0.00953 ± 0.0029

row,Sequence,pre-steady-state target cleavage rate
1,GGAGUGGAUUCUAUACAACCUACUACCACA,0.121 ± 0.011
2,GGAGUGGAAACUAUACAACCUACAACCUCA,0.0962 ± 0.023
3,GGAGACCUAAGUAUACAACCUACAACCUCA,0.0483 ± 0.0084
4,GGAGACCUUACUAUACUACCUACUACCACA,0.173 ± 0.014
5,GGAGACCUAUCUAUACAACCUACUACUCA,0.0936 ± 0.013
6,GGAGACCAUACUAUACAACGAUGAUGGAGA [g12:g23:cont:t1A],< 0.0001
7,GGAGACCUAACAAUAGAACCUACUACCUCA,0.0656 ± 0.012
8,GGAGACCUAUGAUAUGUUCCUACUACCUGCA,< 0.0001
9,GGAGACCUAUGAUAACAACUUACUACCUCA,0.00545 ± 0.0023
10,GGAGACCUAUGAUUACAACCUAUCUACCUCA,0.00755 ± 0.003
11,GGAGUGCAUUCUAUACAACCUACUACCUCA,0.13 ± 0.011
12,GGAGACCUAACUAUACUACCUACUACCUGA,0.0917 ± 0.025
13,GGAGACCUAUGUAUACAUCCUACUACCUCA,0.124 ± 0.012
14,GGAGACCUAUGAUAACAAGCUACAACCUCA,0.0095 ± 0.0029
15,GGAGACCUAUGUUUACAACCUACUACCUGA,0.00584 ± 0.0023
16,GGAGACGAUACAUUACAACCUACUACCUCA,0.173 ± 0.015
17,GGAGAGGAUAUUAUACAACCUACUACCUCA,0.157 ± 0.0082
18,GGAGACCUAUGAUAUGUACCUACAAGCUCA,< 0.0001
19,GGAGACCUUACUAAACAACCUACUACCUGA,0.0914 ± 0.017
20,GGAGACCUAUGAUAUGUUCCUAGUACCUGA,< 0.0001
